A number with no mark means an inactive call.
What was measured:
Assay in all cases: log2 ratio of Biotin-Ahx-Ub-VS probe labelling (fragment/DMSO); higher = less target engagement (more negative = stronger competition), active = hit call of the paper (q ≤ 0.05, log2 ratio ≤ -1)
Conditions in all cases: compound concentration: 200 uM; treatment time: 3 h
[1] = biological target: T1, USP19 (UniProt O94966)
T1 sequence (whole entry): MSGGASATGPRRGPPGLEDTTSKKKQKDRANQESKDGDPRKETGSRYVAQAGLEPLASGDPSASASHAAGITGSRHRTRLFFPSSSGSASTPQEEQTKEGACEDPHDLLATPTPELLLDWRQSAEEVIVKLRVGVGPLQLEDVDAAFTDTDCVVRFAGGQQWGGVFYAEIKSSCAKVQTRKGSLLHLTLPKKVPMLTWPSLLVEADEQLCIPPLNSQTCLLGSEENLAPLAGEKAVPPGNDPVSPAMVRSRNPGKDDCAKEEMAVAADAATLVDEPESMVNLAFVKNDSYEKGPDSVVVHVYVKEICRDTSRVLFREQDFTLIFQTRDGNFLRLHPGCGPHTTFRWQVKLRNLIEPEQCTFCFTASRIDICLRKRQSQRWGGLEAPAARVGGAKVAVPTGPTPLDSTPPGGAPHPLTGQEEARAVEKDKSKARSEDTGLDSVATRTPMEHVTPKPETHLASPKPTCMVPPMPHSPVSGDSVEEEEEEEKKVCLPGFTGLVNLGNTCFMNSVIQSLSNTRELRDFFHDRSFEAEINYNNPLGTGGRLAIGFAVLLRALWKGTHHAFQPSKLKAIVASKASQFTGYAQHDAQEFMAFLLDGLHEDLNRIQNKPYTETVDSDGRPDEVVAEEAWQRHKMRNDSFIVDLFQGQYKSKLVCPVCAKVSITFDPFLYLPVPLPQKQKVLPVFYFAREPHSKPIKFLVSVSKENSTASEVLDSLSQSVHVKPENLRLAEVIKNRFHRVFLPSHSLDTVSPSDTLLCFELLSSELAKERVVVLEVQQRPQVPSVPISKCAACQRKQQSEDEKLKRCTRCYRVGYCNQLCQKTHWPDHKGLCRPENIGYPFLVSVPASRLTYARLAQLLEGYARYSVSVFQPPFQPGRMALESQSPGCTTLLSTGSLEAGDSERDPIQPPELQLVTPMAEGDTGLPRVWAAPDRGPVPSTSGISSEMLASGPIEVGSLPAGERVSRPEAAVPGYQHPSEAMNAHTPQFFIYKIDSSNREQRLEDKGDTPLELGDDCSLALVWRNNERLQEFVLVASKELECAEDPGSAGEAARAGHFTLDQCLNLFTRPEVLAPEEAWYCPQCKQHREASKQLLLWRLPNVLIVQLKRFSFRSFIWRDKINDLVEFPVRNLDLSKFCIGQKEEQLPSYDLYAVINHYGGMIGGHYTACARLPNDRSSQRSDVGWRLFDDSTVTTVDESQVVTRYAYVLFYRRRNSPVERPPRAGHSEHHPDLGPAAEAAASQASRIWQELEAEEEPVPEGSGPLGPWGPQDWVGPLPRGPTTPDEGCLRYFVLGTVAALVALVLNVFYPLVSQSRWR
Method in brief: (§1)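 Labelled DUBs from HEK293T lysate were NeutrAvidin-enriched, digested with LysC and trypsin, and run by diaPASEF LC-MS/MS. Before that, each 495 µg sample in Tris/CHAPS/IGEPAL buffer with protease inhibitors was treated in triplicate with fragment at 200 µM or vehicle for 3 h, then with Biotin-Ahx-Ub-VS at 0.5 µM final for 1 h. Values are average log2 ratios of fragment over vehicle by unpaired t-test, based on global-median-normalised Spectronaut label-free quantities from proteins with ≥2 unique peptides.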

[2] = biological target: T2, USP22 (UniProt Q9UPT9)
T2 sequence (whole entry): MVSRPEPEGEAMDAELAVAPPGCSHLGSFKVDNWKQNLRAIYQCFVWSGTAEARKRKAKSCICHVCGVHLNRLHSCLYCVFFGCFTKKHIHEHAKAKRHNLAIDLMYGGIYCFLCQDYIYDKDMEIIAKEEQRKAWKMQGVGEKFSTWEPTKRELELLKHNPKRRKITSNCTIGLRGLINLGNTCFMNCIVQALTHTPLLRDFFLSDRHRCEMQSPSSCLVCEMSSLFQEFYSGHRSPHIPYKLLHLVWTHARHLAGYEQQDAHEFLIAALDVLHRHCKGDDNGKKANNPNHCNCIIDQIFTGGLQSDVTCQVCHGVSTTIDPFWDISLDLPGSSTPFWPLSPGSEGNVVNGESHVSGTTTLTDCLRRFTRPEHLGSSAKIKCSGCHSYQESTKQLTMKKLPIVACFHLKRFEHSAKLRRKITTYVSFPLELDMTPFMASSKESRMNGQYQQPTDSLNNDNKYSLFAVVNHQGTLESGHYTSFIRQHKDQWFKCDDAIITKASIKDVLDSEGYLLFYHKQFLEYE
Method in brief: as §1

[3] = biological target: USP24 (UniProt Q9UPU5)
USP24, sequence (Q9UPU5 whole entry): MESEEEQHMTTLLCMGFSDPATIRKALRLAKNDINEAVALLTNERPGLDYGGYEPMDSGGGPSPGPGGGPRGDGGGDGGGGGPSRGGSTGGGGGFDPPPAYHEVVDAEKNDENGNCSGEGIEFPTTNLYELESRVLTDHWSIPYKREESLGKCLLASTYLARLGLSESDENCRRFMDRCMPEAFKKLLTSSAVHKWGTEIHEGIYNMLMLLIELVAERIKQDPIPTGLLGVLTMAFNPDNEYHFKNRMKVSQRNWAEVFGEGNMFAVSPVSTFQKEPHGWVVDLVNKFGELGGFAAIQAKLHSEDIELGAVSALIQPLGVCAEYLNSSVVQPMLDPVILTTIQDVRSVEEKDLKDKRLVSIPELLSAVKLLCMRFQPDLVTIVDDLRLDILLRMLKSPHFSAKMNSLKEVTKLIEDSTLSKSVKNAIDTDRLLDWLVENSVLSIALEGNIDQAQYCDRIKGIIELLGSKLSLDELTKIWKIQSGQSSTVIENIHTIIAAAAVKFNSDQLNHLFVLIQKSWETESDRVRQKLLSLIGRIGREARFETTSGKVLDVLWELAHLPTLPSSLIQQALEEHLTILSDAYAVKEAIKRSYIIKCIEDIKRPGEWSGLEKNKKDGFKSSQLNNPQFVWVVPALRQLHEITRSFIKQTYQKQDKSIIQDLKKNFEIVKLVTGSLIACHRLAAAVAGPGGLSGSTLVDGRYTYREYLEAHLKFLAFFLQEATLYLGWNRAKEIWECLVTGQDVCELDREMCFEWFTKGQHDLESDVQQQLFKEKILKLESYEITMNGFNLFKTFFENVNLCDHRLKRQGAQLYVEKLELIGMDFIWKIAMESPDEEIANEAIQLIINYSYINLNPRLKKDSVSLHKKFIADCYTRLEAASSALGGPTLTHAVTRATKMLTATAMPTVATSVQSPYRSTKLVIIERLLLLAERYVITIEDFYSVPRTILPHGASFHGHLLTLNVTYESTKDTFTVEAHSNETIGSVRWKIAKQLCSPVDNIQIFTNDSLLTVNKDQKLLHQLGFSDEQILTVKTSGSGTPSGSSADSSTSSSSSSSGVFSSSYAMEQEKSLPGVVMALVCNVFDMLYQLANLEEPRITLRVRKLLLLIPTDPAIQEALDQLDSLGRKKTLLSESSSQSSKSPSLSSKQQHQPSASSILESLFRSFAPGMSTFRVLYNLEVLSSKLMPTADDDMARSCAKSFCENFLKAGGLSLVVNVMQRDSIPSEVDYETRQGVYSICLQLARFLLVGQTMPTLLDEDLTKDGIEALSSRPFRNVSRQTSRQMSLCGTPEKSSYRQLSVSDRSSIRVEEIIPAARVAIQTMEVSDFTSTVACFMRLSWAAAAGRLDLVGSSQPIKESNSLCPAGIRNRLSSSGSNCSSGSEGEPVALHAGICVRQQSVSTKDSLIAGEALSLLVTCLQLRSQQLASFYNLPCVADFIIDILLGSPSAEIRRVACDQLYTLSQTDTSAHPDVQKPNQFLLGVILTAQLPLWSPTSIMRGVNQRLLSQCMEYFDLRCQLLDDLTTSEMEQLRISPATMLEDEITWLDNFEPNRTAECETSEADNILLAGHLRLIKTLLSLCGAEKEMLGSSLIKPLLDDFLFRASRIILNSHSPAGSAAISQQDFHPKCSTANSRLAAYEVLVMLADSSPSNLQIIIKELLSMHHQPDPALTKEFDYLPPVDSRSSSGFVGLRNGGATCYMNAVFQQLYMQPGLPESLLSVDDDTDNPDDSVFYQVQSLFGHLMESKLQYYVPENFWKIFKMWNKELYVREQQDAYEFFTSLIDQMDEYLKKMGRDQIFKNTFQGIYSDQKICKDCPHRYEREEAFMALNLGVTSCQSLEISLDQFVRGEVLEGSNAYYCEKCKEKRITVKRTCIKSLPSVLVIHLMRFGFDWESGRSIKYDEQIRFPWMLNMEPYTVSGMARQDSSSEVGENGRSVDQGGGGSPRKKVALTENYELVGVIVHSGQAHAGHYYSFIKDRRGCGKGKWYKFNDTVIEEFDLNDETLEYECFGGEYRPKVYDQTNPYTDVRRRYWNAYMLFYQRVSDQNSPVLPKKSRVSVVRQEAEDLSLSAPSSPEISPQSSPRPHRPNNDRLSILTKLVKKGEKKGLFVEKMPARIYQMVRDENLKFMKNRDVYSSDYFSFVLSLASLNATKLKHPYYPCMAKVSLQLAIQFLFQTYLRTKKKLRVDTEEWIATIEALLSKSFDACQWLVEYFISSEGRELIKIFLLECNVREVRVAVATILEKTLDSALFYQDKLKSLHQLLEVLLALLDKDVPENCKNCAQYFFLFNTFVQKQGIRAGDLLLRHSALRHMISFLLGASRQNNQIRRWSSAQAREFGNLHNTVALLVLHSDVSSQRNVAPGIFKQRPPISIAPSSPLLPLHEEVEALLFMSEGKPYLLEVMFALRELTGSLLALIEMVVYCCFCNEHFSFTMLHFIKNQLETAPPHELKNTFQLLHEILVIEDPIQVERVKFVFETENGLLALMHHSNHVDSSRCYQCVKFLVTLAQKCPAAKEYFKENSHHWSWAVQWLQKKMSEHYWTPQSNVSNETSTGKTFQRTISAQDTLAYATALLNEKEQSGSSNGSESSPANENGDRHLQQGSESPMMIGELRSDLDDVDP
Method in brief: as §1

[4] = biological target: T3, USP25 (UniProt Q9UHP3)
T3 sequence (whole entry): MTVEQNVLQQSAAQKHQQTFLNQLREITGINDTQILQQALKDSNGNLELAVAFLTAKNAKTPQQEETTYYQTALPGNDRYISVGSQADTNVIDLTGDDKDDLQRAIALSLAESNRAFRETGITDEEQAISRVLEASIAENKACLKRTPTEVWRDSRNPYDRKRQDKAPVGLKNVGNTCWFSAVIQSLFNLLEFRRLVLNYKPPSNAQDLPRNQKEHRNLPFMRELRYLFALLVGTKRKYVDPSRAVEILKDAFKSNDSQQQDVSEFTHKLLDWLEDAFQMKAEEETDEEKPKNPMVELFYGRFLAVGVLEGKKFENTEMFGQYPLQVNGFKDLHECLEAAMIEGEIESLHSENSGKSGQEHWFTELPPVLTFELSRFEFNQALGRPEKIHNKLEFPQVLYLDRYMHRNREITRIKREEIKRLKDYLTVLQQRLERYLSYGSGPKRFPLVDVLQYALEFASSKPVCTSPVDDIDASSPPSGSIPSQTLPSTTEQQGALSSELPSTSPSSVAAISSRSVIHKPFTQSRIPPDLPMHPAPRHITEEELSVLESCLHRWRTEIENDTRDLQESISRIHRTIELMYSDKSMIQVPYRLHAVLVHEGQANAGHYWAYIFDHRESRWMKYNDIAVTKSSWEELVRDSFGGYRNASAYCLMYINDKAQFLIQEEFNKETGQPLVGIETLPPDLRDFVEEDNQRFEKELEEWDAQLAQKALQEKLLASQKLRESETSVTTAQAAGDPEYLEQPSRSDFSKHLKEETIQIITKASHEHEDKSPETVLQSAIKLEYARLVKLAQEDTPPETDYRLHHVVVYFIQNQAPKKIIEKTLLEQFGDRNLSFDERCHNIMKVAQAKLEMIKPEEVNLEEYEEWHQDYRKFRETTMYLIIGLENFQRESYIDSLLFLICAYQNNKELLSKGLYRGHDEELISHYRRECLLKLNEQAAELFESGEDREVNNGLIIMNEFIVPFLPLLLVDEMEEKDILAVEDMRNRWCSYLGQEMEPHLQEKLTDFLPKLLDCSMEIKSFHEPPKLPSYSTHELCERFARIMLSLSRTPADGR
Method in brief: as §1

[5] = biological target: T4, USP28 (UniProt Q96RU2)
T4 sequence (whole entry): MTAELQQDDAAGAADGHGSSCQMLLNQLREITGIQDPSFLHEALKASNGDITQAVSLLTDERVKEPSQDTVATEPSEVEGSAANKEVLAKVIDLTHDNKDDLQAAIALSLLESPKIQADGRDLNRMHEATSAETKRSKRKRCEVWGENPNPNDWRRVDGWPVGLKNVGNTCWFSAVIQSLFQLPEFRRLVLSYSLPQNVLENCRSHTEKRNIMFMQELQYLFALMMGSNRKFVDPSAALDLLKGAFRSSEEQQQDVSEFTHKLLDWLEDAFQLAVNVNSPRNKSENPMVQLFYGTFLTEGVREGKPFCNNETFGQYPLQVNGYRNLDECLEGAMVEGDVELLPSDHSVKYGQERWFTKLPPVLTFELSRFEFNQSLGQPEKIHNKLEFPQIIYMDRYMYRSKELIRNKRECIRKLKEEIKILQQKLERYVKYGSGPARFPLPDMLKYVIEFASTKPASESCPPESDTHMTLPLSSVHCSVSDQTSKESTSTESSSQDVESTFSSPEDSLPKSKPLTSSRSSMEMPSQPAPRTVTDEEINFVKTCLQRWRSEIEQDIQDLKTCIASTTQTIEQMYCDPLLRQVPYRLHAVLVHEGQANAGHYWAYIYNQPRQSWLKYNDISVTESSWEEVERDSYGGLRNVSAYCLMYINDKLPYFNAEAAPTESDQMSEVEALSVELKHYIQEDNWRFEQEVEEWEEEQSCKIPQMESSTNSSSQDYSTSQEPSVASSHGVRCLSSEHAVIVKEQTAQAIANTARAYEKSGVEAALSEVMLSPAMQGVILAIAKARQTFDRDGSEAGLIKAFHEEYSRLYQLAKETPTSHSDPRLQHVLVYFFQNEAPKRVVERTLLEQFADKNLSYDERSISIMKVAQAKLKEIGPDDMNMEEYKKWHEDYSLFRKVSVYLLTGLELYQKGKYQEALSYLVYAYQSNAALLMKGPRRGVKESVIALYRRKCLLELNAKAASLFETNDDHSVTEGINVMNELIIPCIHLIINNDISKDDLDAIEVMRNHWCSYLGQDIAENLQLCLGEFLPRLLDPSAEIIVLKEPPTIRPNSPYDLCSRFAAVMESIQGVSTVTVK
Method in brief: as §1

## O=C(CCl)Nc1ccc2c(c1)OC(F)(F)O2
[1]
  log2 ratio of Biotin-Ahx-Ub-VS probe labelling: -0.102
[2]
  log2 ratio of Biotin-Ahx-Ub-VS probe labelling: -0.358
[3]
  log2 ratio of Biotin-Ahx-Ub-VS probe labelling: -1.19 (active)
[4]
  log2 ratio of Biotin-Ahx-Ub-VS probe labelling: -0.541
[5]
  log2 ratio of Biotin-Ahx-Ub-VS probe labelling: -1.3 (active)

From the supplement of paper PMC11732987, “Enantioselective OTUD7B fragment discovery through chemoproteomics screening and high-throughput optimisation” (Communications Chemistry, 2025)
